TrxR1 inh-1: rat TrxR1 inhibition | 390,000 tested, 1% active | O89049 | recombinant rTrxR1, NADPH fluorescence consumption, selenite substrate | Potency, µM (doses to about 114 µM), most hits filed as inhibitors; also: nearly all actives have a fitted effect of over 65% in size
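Rat TrxR1 (90 nM in the dispensed reagent) was pre-reduced with 400 uM NADPH for 5 min at room temperature, then incubated with compound for 15 min. After 400 uM selenite was added, NADPH fluorescence (Ex 340/Em 450 nm) was followed for 8 min.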
RORgamma inh: inhibitors of mouse ROR gamma transcriptional activity; P51450; Drosophila S2 Gal4-RORgamma UAS-luciferase reporter, 20 h; Potency, µM (highest dose often 53.6 µM), most hits filed as inhibitors; 310,000 tested, 5.4% active; also: nearly all actives have a fitted effect of over 60% in size
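Drosophila Schneider cells stably carrying a metallothionein-driven Gal4 DBD–ROR gamma fusion and a UAS-Photinus luciferase reporter were exposed to compound for 1 hr, then induced with copper sulfate (700 uM final) for 20 hr at ambient temperature before luminescence reading.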
GALK inhibitor: blocks human galactokinase activity; 270,000 tested, 0.007% active; Purified GALK, Kinase-Glo residual ATP luminescence; AID 1868; Potency, µM (highest dose often 57.5 µM), most hits filed as inhibitors
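Quantitative HTS: GALK 5 nM, ATP 35 uM, galactose 100 uM, 1 h room temperature, then luciferase-based ATP detection.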
TrxR1 substrate: is turned over as a substrate by rat TrxR1. purified TrxR1 substrate turnover, NADPH consumption readout. 390,000 tested, 0.01% active. O89049. AID 588456. Potency, µM (doses to about 114 µM); also: nearly all actives have a fitted effect of over 50% in size
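Rat TrxR1, dispensed at 90 nM, was prereduced with 400 uM NADPH (final) for 5 min at ~22 deg C, then incubated with compound 15 min before 400 uM selenite. A first-read NADPH fluorescence drop versus no-compound background flagged substrates.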
VP16 counter: inhibits Gal4-VP16 luciferase reporter, ROR gamma counter-screen. Drosophila S2 Gal4-VP16 UAS-luciferase, luminescence, 20 h. Potency, µM (titrated, usually from 53.6 µM), hits mostly inhibitors. 310,000 tested, 3.5% active. AID 2546;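 also: Gal4-VP16 expression switched on by copper sulfate through the metallothionein promoter; nearly all actives have a fitted effect of over 50% in size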
Coupling enz: inhibits coupling enzyme system, counter-screen for aldolase hits | coupling enzyme system counterscreen, AmpLite Red fluorescence | activity change, negative = inhibition, % at 58.2 µM, hits read low | AID 2472 | 290,000 tested, 0.67% active; in the data active = activity change below about -30%
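Compounds tested against the coupling enzymes alone at 57.5 uM final; readout was AmpLite Red fluorescence (525/598 nm) after 20 min at RT.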
TRb-SRC2 inh: disrupts human TRb binding to SRC2 peptide in AlphaScreen; AID 2444; Potency, µM; AlphaScreen TRb LBD-SRC2 peptide binding, luminescence; shares compounds with TrxR1 inh-1; 30 tested, 50% active; calls by dose curve
HepG2 viability: reduces HepG2 viability in TRb-SRC2 counter-screen; shares compounds with TrxR1 inh-1; HepG2 viability, ATP luminescence (CellTiter-Glo), 72 h; Potency, µM; 40 tested, 50% active; AID 2447; calls by dose curve
AR SRC2 FP: selectivity of TRb-SRC2 inhibitors: human androgen receptor-SRC2 inhibition; shares compounds with TrxR1 inh-1; AR-LBD Tx-SRC2-3 fluorescence polarization, 3 h; calls only; 25 tested, under 10 active; AID 2448; call rule not given here
PPARg-DRIP2 inh: disrupts human PPARgamma binding to DRIP-2 peptide; shares compounds with TrxR1 inh-1; PPARg LBD / Texas Red DRIP-2 peptide, fluorescence polarization, 3 h; Potency, µM; 25 tested, under 10 active; AID 2449; calls by dose curve
Target sequence (P37231 whole entry, looked up, the tested form may be a part): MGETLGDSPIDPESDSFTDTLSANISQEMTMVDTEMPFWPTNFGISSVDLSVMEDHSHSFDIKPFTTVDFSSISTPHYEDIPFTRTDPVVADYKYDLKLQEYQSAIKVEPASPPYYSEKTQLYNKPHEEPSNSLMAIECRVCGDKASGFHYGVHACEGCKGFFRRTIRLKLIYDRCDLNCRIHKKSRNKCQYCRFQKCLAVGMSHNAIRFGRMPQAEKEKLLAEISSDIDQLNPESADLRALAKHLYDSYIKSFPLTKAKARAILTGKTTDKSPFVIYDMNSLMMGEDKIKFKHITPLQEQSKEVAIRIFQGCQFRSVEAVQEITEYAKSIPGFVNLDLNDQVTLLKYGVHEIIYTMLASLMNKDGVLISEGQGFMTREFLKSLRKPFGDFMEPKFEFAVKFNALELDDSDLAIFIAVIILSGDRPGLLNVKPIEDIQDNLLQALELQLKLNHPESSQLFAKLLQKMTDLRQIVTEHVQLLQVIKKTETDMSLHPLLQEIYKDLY
VDR SRC2 FP: VDR-SRC2 (human) interaction inhibition, selectivity; shares compounds with TrxR1 inh-1; VDR LBD/SRC2-3 peptide, fluorescence polarization, 3 h; Potency, µM; 25 tested, under 10 active; calls by dose curve
TRb SRC2 FluoFP: disrupts human TRb binding to fluorescein-SRC2 peptide; shares compounds with TrxR1 inh-1; TRb LBD / fluorescein-SRC2 peptide, fluorescence polarization; Potency, µM; 20 tested, under 10 active; AID 2487; call rule not given here
GR counterassay: counter-screen for TrxR1 inhibitors: human glutathione reductase inhibition; shares compounds with TrxR1 inh-1; purified GR, DTNB reduction absorbance 405 nm kinetic; activity change, negative = inhibition, % at 57.1 µM; 55 tested, under 10 active; AID 652020
TrxR1 inh-2: validation of rat thioredoxin reductase 1 inhibitors; shares compounds with TrxR1 inh-1; recombinant TrxR1, NADPH fluorescence consumption, selenite substrate; Potency, µM, hits mostly inhibitors; 55 tested, 50% active; AID 652023
TrxR1 insulin: TrxR1 inhibition in insulin mechanism assay. 55 tested, 20% active. TrxR1 Trx-coupled insulin reduction, NADPH absorbance 340 nm. shares compounds with TrxR1 inh-1. AID 652037. Potency, µM;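 active = compounds with a measured potency under 100 micromolar; inconclusive = filed, but no rule given; inactive = potency at or above that, or unmeasurable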
TrxR1 inh-3: inhibitors of rat thioredoxin reductase 1, DTNB reduction | purified TrxR1, DTNB reduction, A412 | shares compounds with TrxR1 inh-1 | AID 652256 | 55 tested, 90% active | Potency, µM;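 active = a half-inhibiting concentration could be measured and was below 100 µM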
Each line names hits and unclear results; the compound was inactive in the other large screens (follow-up assays come after a bar, where shown); ! = not confirmed by another sample. Rows were chosen to be rich in hits. Some 5.9% of all compounds tested hit in one or more screens of this group. Unless noted, calls follow the shape of the dose curve; as a rule, active = well fitted curve in the direction sought with a large enough effect; inconclusive = small, poorly fitted or top-dose-only effect, or another doubt; inactive = no such curve, though single readings can be large; an effect the other way counts as inactive or inconclusive.

Cc1ccc(F)cc1NC(=O)COC(=O)c1ccc(S(C)(=O)=O)c([N+](=O)[O-])c1	TrxR1 inh-1 2µM (no result: RORgamma inh, GALK inhibitor, VP16 counter, Coupling enz) | TRb-SRC2 inh inactive | HepG2 viability 12.5µM | TRb SRC2 FluoFP inactive
CCOc1ccc(CCNC(=O)CN2N=C(c3ccccc3)CCC2=O)cc1OCC	none (no result: RORgamma inh, GALK inhibitor, VP16 counter, Coupling enz)
C[C@@H]1CC=C[C@H]2[C@H]1C(=O)N(Cc1ccccc1)[C@H]2c1ccc2ccccc2c1Br	TrxR1 inh-1 15.8µM, RORgamma inh inconclusive, VP16 counter inconclusive | GR counterassay inactive | TrxR1 inh-2 5.32 | TrxR1 insulin inactive | TrxR1 inh-3 0.95µM
COC(=O)C1=C(C)N(CCc2c[nH]c3ccccc23)C(=O)/C1=C\N(C)C	TrxR1 inh-1 10µM | GR counterassay inactive | TrxR1 inh-2 9.47 | TrxR1 insulin 36µM | TrxR1 inh-3 0.122µM
C/C(=N\NC(=O)C1CC1)c1ccc(NC(=O)c2ccc(Br)o2)cc1	none (no result: TrxR1 inh-1, TrxR1 substrate)
CC(=O)c1cnc(Nc2nc(C)c3ccc(C)cc3n2)nc1C	RORgamma inh inconclusive, VP16 counter inconclusive
CS(=O)(=O)c1ccc(C(=O)OCC(=O)NC(=O)NC2CCCCC2)cc1[N+](=O)[O-]	TrxR1 inh-1 7.08µM (no result: RORgamma inh, GALK inhibitor, VP16 counter, Coupling enz) | TRb-SRC2 inh 16.7µM | HepG2 viability inactive | AR SRC2 FP inactive | PPARg-DRIP2 inh inconclusive | VDR SRC2 FP 48.7µM | TRb SRC2 FluoFP 13.9µM
CC(C)CC(=O)NC(c1cccs1)c1ccc2cccnc2c1O (stereo not drawn)	none
CC1CCN(C(=O)C(C)OC(=O)c2ccc(S(C)(=O)=O)c([N+](=O)[O-])c2)CC1 (stereo not drawn)	TrxR1 inh-1 11.2µM (no result: RORgamma inh, GALK inhibitor, VP16 counter, Coupling enz) | TRb-SRC2 inh 7.3µM | HepG2 viability inactive | AR SRC2 FP inactive | PPARg-DRIP2 inh inactive | VDR SRC2 FP inactive | TRb SRC2 FluoFP 3.6µM
CSc1ncc(CN2CCN(CC=C(C)C)C(CCO)C2)cn1 (stereo not drawn)	none
O=C(NC(=S)Nc1ccc(N2CCOCC2)cc1)c1cccc(Cl)c1	TrxR1 inh-1 10µM, RORgamma inh 2.51µM, VP16 counter 11.2µM | GR counterassay inactive | TrxR1 inh-2 5.32 | TrxR1 insulin inactive | TrxR1 inh-3 2.56µM
O=C1N/C(=C/c2ccc(N3CCOCC3)o2)C(=O)N1c1ccccc1	TrxR1 inh-1 7.08µM, RORgamma inh 5.62µM, VP16 counter 1.58µM | GR counterassay inactive | TrxR1 inh-2 2.12 | TrxR1 insulin inactive | TrxR1 inh-3 2.11µM
CCc1cccc(NC(=O)C(Cc2ccccc2)NS(=O)(=O)c2ccc3c(c2)oc(=O)n3C)c1 (stereo not drawn)	none (no result: RORgamma inh, GALK inhibitor, VP16 counter, Coupling enz)
COc1ccc(NC(=O)c2csc3c2CCCCC3)cc1	none (no result: RORgamma inh, GALK inhibitor, VP16 counter, Coupling enz)
Fc1ccc(/C=C2\CCCC3=C2Nc2ncnn2C3c2ccc(F)cc2)cc1 (stereo not drawn)	TrxR1 inh-1 0.708µM | GR counterassay inactive | TrxR1 inh-2 2.99 | TrxR1 insulin inactive | TrxR1 inh-3 0.249µM
Cc1c2cnn(-c3ccccc3)c(=O)c2c(C)n1C(C)C(=O)Nc1ccccc1C(F)(F)F (stereo not drawn)	none (no result: RORgamma inh, GALK inhibitor, VP16 counter, Coupling enz)
CS(=O)(=O)c1ccc(C(=O)OCC(=O)NCC2CCCO2)cc1[N+](=O)[O-] (stereo not drawn)	TrxR1 inh-1 3.55µM (no result: RORgamma inh, GALK inhibitor, VP16 counter, Coupling enz) | TRb-SRC2 inh inactive | HepG2 viability inconclusive | AR SRC2 FP inactive | PPARg-DRIP2 inh inactive | VDR SRC2 FP inactive | TRb SRC2 FluoFP inactive
Cn1c(SCC(=O)Nc2ccc3c(c2)OCO3)nnc1-c1cnccn1	none
CC1CCN(C(=O)COC(=O)c2ccc(S(C)(=O)=O)c([N+](=O)[O-])c2)CC1	none (no result: TrxR1 inh-1, RORgamma inh, GALK inhibitor, TrxR1 substrate, VP16 counter, Coupling enz) | HepG2 viability 20µM
Cn1cccc1C(=O)NC(=O)COC(=O)c1ccc(S(C)(=O)=O)c([N+](=O)[O-])c1	TrxR1 inh-1 4.47µM! (no result: RORgamma inh, GALK inhibitor, VP16 counter, Coupling enz) | TRb-SRC2 inh 26.8µM | HepG2 viability inconclusive | AR SRC2 FP inactive | PPARg-DRIP2 inh 51.6µM | VDR SRC2 FP inconclusive | TRb SRC2 FluoFP inconclusive
Cc1cc(S(=O)(=O)c2ccc([N+](=O)[O-])cn2)ccc1Br	TrxR1 inh-1 0.112µM (no result: RORgamma inh, GALK inhibitor, VP16 counter, Coupling enz) | GR counterassay inactive | TrxR1 inh-2 0.119 | TrxR1 insulin 35µM | TrxR1 inh-3 0.011µM
O=C1/C(=C/c2ccc(F)cc2)SC(=S)N1CC(=O)N1CCCCC1c1cccnc1 (stereo not drawn)	none (no result: Coupling enz)
COc1cccc(CNC(=O)COC(=O)c2ccc(S(C)(=O)=O)c([N+](=O)[O-])c2)c1	TrxR1 inh-1 1.26µM (no result: RORgamma inh, GALK inhibitor, VP16 counter, Coupling enz) | TRb-SRC2 inh inactive | HepG2 viability inactive | AR SRC2 FP inactive | PPARg-DRIP2 inh inactive | VDR SRC2 FP inactive | TRb SRC2 FluoFP inactive

Screening results deposited in PubChem BioAssay by National Center for Advancing Translational Sciences (NCATS).
